Shown are actives, neighbours in structure and some others; about 6.2% of the full set was active somewhere.
HCMV inh: inhibitors of human cytomegalovirus; HFF cells, HCMV-luciferase reporter, 72 h; stronger effect = lower value; activity change, negative = inhibition, % at 57.5 µM; actives 4.5% (n = 410,000); in the data active = activity change below about -60%; inconclusive = no clear call, values can overlap the other calls; inactive = above about -39%
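Two-dose cell screen: HFF monolayers treated with compounds and infected with luciferase-expressing HCMV at 1 PFU/cell, 72 h at 37C, then lysed for luciferase measurement.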
FMDV antiviral: foot and mouth disease virus antiviral activity; Potency, µM (series often up to 57.9 µM), for inactives: at the highest dose activity change, negative = inhibition, usual class: inhibitors; FMDV antiviral cell-based qHTS; AID 1159524; actives 1.2% (n = 410,000); calls by dose curve; tested in HEK293T cells; also: read-out not given here; potency is read from the fitted curve at half-maximal effect; nearly all actives have a fitted effect of over 45% in size
MARV entry inh: Marburg virus entry inhibition; Potency, µM (top dose mostly 37.8 µM), for inactives: top-dose activity change, negative = inhibition, actives largely listed as inhibitors; actives 1.8% (n = 300,000); Marburg virus pseudotyped entry inhibition, cell reporter; AID 540276; calls by dose curve; tested in HEK293 cells; also: potency is read from the fitted curve at half-maximal effect
Lassa entry inh: inhibitors of Lassa virus binding or cell entry; Lassa virus pseudotype entry inhibition, cell reporter; Potency, µM (series often up to 37.9 µM), without a hit: top-dose activity change, negative = inhibition, hits mostly inhibitors; actives 1.2% (n = 300,000); calls by dose curve; tested in HEK293 cells; also: potency is read from the fitted curve at half-maximal effect; nearly all actives have a fitted effect of over 50% in size
* marks the source's active call; other numbers are inactive results; u = inconclusive; x = no result shown; ! = repeats disagree; [ ] = another dose, or the depositor's remark. % is scaled to controls: 0 for no effect and ±100 for the full control effect.

SMILES	HCMV inh	FMDV antiviral	MARV entry inh	Lassa entry inh
Cc1cccc(NS(=O)(=O)c2cccc(C(=O)N3CCN(c4ccccn4)CC3)c2)c1	-36	19%	u	u
CCOC(=S)SCc1cn2ccc(C)cc2n1	-65*	-1%	-1%	22%
CCCCOC(=O)/C=C/c1ccc(OC(=O)OC)c(OC(=O)OC)c1	-18	-2%	11µM*	u
COc1ccccc1CN1CC(C(=O)NCc2ccc(N3CCCC3=O)cc2)CCC1=O (centres undefined)	0	3%	x	x
Cc1cc(C)n(CC(=O)c2ccccc2)c(=O)c1C#N	14	0%	u	15%
CCOC(=O)c1c(C)[nH]c(C)c1S(=O)(=O)N1CCC(C(=O)N2CCN(c3cccc(C)c3)C(C)C2)CC1 (centres undefined)	-95*	-27%	x	-25%[46.1 µM]
CC(C)(C)NC(=O)C(c1ccc(-c2ccccc2)cc1)N(C[C@H]1CC[C@@H]([C@@H]2CC[C@H](CO)O2)O1)C(=O)c1ccc2ccccc2c1 (some centres undefined)	-100*	0%	x	x
CCOc1ccc(N2C(=O)CCC2=O)cc1	67	-13%	22%	3%
CCOC(=O)[C@]12Cc3ccccc3[C@H]1N(CCC(=O)OC)C(=O)c1cc(OC)ccc12	-99*	28µM*	x	x
O=C(/C=C/c1c(F)cccc1Cl)Nc1ncccn1	21	23%	-4%	16%
Oc1ccc2ccc3[nH]cnc3c2c1	-38	34%	x	x
CCCCOc1ccc(CN2CCCCC2)cc1	-12	x	u	11%
COC(=O)Cc1c(O)ccn(CCc2c[nH]c3ccccc23)c1=O	u	-19%	x	x
Cc1c(CC(=O)NCCCC(=O)O)c(=O)oc2cc3c(cc12)CCC(C)(C)O3	-86*	6.3µM*	u	u
CCN1C(=O)C(Cc2nc3ccccc3c(=O)n2-c2ccccc2)c2cc(Br)ccc21 (centres undefined)	-70*	u	u	-14%[46.1 µM]
NC(CSC1(c2ccc(F)cc2)c2ccccc2-c2ccccc21)C(=O)O (centres undefined)	-68*	-20%	x	x
CC(=O)OC1CC2(O)C3CCC4CC(O)CCC4(C)C3CCC2(C)C1C1=CC(=O)OC1 (centres undefined)	-97*	u	u	u
Cc1ccc(Cl)cc1NC(=O)C1CCC(CNS(=O)(=O)c2cccc3nsnc23)CC1 (centres undefined)	2	-18%	-2%[46.1 µM]	13%[46.1 µM]
O=C(O)c1cccc(COc2ccccc2Cl)c1	u	1.4µM*	0.41µM*	0.52µM*
COc1ccc(Nc2c3c(nc4ccc(NC(=O)c5ccc(F)cc5)cc24)CCCC3)cc1OC	-39	-16%	u	-26%[46.1 µM]
CC(=O)N1CCN(c2nnnn2-c2ccccc2)CC1	5	-9%	0%	-8%
COc1ccc2oc(C(=O)OCC(=O)c3ccc4c(c3)OCCO4)c(C)c2c1	-21	u	u	16µM*
CN(Cc1cnccn1)Cc1nc(Cc2ccccc2Cl)no1	-22	-9%	-3%[46.1 µM]	22%[46.1 µM]
O=C(CCl)Nc1ccc(Oc2cnc3ccccc3n2)cc1	-104*	20µM*	u	21µM*
CCOC(=O)c1cc(C)n(CC2CCC(C(=O)Nc3ccc(OCC)cc3)CC2)c1C (centres undefined)	-61*	-28%	x	8%[46.1 µM]
SMILES	HCMV inh	FMDV antiviral	MARV entry inh	Lassa entry inh
COc1cccc(C2C(C#N)=C(N)OC3=C2C(=O)CC(c2ccco2)C3)c1OCc1ccc(F)cc1 (centres undefined)	-5	-4%	16µM*!	u
CSc1nc(-c2ccccc2)c(C#N)c(=O)[nH]1	-24	-17%	x	x
O=C(Cc1cccs1)Nc1cccc(-c2nc3cc4ccccc4cc3[nH]2)c1	-88*	-5%	u	u
O=[N+]([O-])c1ccc(/C=C/c2nc3ccc([N+](=O)[O-])cc3[nH]2)cc1	-29	-4%	-19%	u
NS(=O)(=O)c1ccc(N=Nc2ccc(=O)[nH]c2O)cc1	-36	4%	4%	11%
O=C(CCOc1ccccc1)Nc1ccc(Cl)c(S(=O)(=O)N2CCOCC2)c1	-2	-28%	u	-14%
CCc1ccc2nc(N(CCCN(C)C)C(=O)c3ccc(S(=O)(=O)N(C)C4CCCCC4)cc3)sc2c1	-86*	-17%	u	u
CCCCCN1C2=NCCN2c2ccccc21	-11	-26%	-25%	1%
CC(C)CCNC(=O)c1ccc(OC2CCN(S(=O)(=O)N(C)C)CC2)cc1	u	3%	22%[14.2 µM]	4%
COC(CN(C(=O)CCl)C(C(=O)NC1CCCCC1)c1ccccc1C)OC (centres undefined)	-97*	u	u	u
Cc1cc(C)n2cc(CSc3nnc(-c4ccccc4)c(-c4ccccc4)n3)nc2n1	-9	28µM*	x	x
COc1cc(C=C2CCCC(=Cc3ccc(OCC4CO4)c(OC)c3)C2=O)ccc1OCC1CO1 (centres undefined)	-68*	11µM*	x	x
O=c1cc(C(F)(F)F)[nH]c2ccc(C(F)(F)F)cc12	-97*	u	u	u
C=CCNc1nc2c(c(=O)n(C)c(=O)n2C)n1CC	-12	-16%	x	x
COC(=O)CNC(=O)c1c(C)cc(=O)oc1C	33	x	3%	8%
Cc1c(C(=O)NCc2ccco2)oc2c(Cl)cccc12	52	-13%	x	x
Cc1cccc(Nc2ncnc3ccc(Br)cc23)c1	-60*	-19%	u	-6%[46.1 µM]
NNC(=O)CN1C(=O)C2(OCCO2)c2ccccc21	-5	-3%	x	x
Cc1ccc(C(=O)n2c(-c3ccccc3)cnc2SCC(=O)Nc2ccccc2)cc1	-74*	0%	u	1%
CC(=O)O[C@]1(C(C)=O)CC[C@H]2[C@@H]3C=C(Cl)C4=CC(=O)[C@@H]5C[C@@H]5[C@]4(C)[C@H]3CC[C@@]21C	-90*!	u	u	16µM*
Cn1c(=O)c2c(nc(SCC(=O)Nc3ccc(F)c(F)c3)n2Cc2ccccc2F)n(C)c1=O	-9	-8%	18%[46.1 µM]	10%[46.1 µM]
CCCCOC(=O)C1C2CCC(O2)C1C(=O)OCC (centres undefined)	-10	-11%	8%	19%
Cc1ccc(S(=O)(=O)n2cnc(C)c2)cc1	12	1%	x	x
Cc1c(C(=O)OCC2CCCO2)[nH]c2c1C(=O)CC(c1ccc(N(C)C)cc1)C2 (centres undefined)	-28	20µM*	1%	x
Nn1c(SCc2nc3ccccc3[nH]2)nnc1-c1ccccc1	-1	7%	-5%	-8%
CCc1ccc(C(=O)N2CCN(c3ccc(NC(=O)c4ccco4)cc3)CC2)cc1	13	u	18%	u
Cc1nnc(NC(=O)c2sc3ccccc3c2Cl)s1	19	-69%	u	12µM*
CC(=O)N1c2ccc(S(=O)(=O)NCC3CCC(C(=O)Nc4ccc(C)c(C)c4)CC3)cc2CC1C (centres undefined)	-17	18µM*	x	7%[46.1 µM]
Cc1ccc(S(=O)(=O)/N=C2\C=C(Nc3cccc(C(=O)O)c3)C(=O)c3ccccc32)c(C)c1	-73*	u	u	u
O=C(Nc1ccc2nn(-c3ccccc3)nc2c1)c1ccc(Br)o1	-65*	5%	u	u
